# ELG1 genotoxic: induces genotoxicity in HEK293T cells with luciferase-tagged ELG1; HEK293T ELG1-luciferase reporter, luminescence, 16 h; Potency, µM (doses to about 46 µM), for inactives: at the top dose activity change, positive = activation, most hits filed as activators; 1.3% of 330,000 active; AID 504466; further: % of control where 0% means no effect; nearly all actives have a fitted effect of over 60% in size
#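 Step 1: seed 2,000 HEK293T ELG1-luciferase cells per well. Step 2: add compound or DMSO, incubate 16 hr at 37 °C. Step 3: ONE-Glo, 30 min at room temperature, read luminescence.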
# NPC1 promoter act: NPC1 promoter activation; Potency, µM (highest dose often 9.22 µM), for the others: at the top dose activation, actives largely listed as activators; Huh7 NPC1 promoter luciferase reporter, 24 h; 2.4% of 320,000 active; AID 485313; further: % of control where 0% means no effect; nearly all actives have a fitted effect of over 60% in size
#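 Luciferase expression driven by the NPC1 promoter was measured in stably transfected Huh7 cells after a 24 h compound incubation, using a luciferase reagent and a luminescence read.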
# p53 reactivator: re-activators of mutant p53. AID 504706. 0.063% of 320,000 active. H1299 p53-A138V BP100-luciferase reporter, luminescence, 24 h. Potency, µM (titrated, usually from 92.2 µM), for the others: top-dose activity change, positive = activation, most hits filed as activators; further: % of control where 0% means no effect; nearly all actives have a fitted effect of over 45% in size
#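 H1299 (p53-null), stable ts p53-A138V + BP100-Luc; 1000 cells/well, Opti-MEM/10% FBS; cpd 4 pt, 1:5; 24 h, 37 deg C, 5% CO2; detection reagent 10 min RT; luminescence.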
# SMN2 splice up: enhancers of SMN2 splice variant expression; HEK293 SMN2-luciferase splicing reporter, luminescence, 30-36 h; Potency, µM (doses to about 46.1 µM), inactives show top-dose activity change, positive = activation, actives largely listed as activators; 2.8% of 210,000 active; AID 1458; further: % of control where 0% means no effect; nearly all actives have a fitted effect of over 55% in size
#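 qHTS luciferase splicing reporter: luminescence rises when SMN2 exon 7 is included in transfected HEK293 cells. Compound exposure lasted 30-36 h at 37C, with 4.5 mM final sodium butyrate as control, followed by a ONE-Glo read.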
# Rab9 prom act: activates the Rab9 promoter | Huh7 Rab9 promoter-luciferase reporter, luminescence, 24 h | Potency, µM (top dose mostly 9.22 µM), for the others: at the highest dose activation, negative = inhibition, most hits filed as activators | 2.8% of 320,000 active | AID 485297; further: % of control where 0% means no effect; nearly all actives have a fitted effect of over 60% in size
#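 Huh7 cells stably carrying a Rab9 promoter-luciferase reporter, 1500 cells per well in OP-MEM I with 10% FBS, treated with compound 24 hours at 37C. Luciferase activity read by luminescence after 10 minutes with Amplite reagent.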
# FLuc counter: inhibits or activates purified firefly luciferase, miR-21 counter-screen; P08659; purified FLuc, Km substrates, luminescence inhibition; Potency, µM (top dose mostly 57.5 µM), for the others: at the highest dose activity change, negative = inhibition, usual class: inhibitors; 6.9% of 360,000 active; AID 588342;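 further: plate controls were vehicle for no effect and reference inhibitor for full effect; nearly all actives have a fitted effect of over 55% in size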
# Target sequence (P08659 whole entry, looked up): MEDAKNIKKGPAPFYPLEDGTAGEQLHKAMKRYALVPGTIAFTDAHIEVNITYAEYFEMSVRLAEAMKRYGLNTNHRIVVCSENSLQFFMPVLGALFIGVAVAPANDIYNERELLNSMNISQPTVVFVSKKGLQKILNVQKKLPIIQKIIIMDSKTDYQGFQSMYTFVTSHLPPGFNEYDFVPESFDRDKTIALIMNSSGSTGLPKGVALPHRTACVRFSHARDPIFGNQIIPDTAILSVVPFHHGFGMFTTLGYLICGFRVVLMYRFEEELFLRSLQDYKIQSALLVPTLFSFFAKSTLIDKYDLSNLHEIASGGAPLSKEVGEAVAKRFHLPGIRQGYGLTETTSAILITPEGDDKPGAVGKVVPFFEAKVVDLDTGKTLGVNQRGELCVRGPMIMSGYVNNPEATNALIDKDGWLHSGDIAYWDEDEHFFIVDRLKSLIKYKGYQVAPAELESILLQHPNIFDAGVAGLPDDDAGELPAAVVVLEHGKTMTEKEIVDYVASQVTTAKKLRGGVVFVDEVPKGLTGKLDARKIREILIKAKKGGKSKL
#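 Purified P. pyralis luciferase (10nM final) with 10uM D-luciferin and 10uM ATP (Km levels) in 50mM Tris acetate pH 7.5, 10mM Mg acetate, 0.01% Tween-20, 0.05% BSA; qHTS 6-point titration, ~60 µM downward; luminescence read.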
# * = called active by the depositor; ? = inconclusive; . = no result shown; [ ] = dose if it differs, or a comment. Rows were chosen to be rich in hits. Some 7.3% of all compounds tested hit in one or more screens of this group. The call rests on the fitted dose curve; in most records, active means well fitted curve in the direction sought with a large enough effect; inconclusive means small, poorly fitted or top-dose-only effect, or another doubt; inactive means no such curve, though single readings can be large; an effect the other way counts as inactive or inconclusive. Potency means the concentration at half of the fitted maximal effect.
SMILES,ELG1 genotoxic,NPC1 promoter act,p53 reactivator,SMN2 splice up,Rab9 prom act,FLuc counter
O=C(O)CCC(=O)Nc1ccc(C(=O)OC2CCCCC2)cc1,0%,-4%,-11%,-15%,-7%,13µM*
COCCNc1ncnc2c1cnn2Cc1ccc(Cl)cc1,-3%,1%,-15%,-1%,-3%,5%
CN(C)c1ccc(/C=N/NC(=S)NCc2ccco2)cc1,7%,10%,15%,-3%,-2%,?
Cc1ccc(NC(=O)c2cc3c(s2)CCCC3)cc1,?,3.2µM*,3%,13µM*,1.4µM*,5.4µM*
Cc1cc2nc([C@H](C)C(=O)c3ccc(Cl)cc3)c(=O)[nH]c2cc1C,.,.,.,3.5µM*,.,.
O=C(CSC(=S)N1CCCCC1)N1N=CCC1c1ccccc1 (configuration not stated),?,26%,25%,-4%,22%,21µM*
Cc1nc(OCC(C)C)c2sc3nc4c(cc3c2n1)COC(C)(C)C4,?,1.8µM*,23%,.,1.4µM*,9.5µM*
COCOc1c2c(c(OCOC)c3c(OCOC)cccc13)/C(=N/N[S+](=O)([O-])c1ccc(C)cc1)C1=C2CCCC1,.,.,.,5%,.,.
O=C1/C(=C\c2ccccc2)SC(=S)N1CCC(=O)N1CCCCC1CCO (configuration not stated),-5%,-8%,?,.,0%,17µM*
CCc1ccc(NCc2cc3cc4c(cc3n(CC(=O)Nc3ccccc3OC)c2=O)OCCO4)cc1,.,.,.,.,.,-8%
COc1ccc(C(=O)Nc2nc3ccccc3s2)cc1OC,2%,1%,-5%,.,-2%,-3%
O=C(Nc1cccc(/C=C/c2ccccn2)c1)c1cc(Cl)ccn1,?,?,15%,.,2.8µM*,19µM*
CCCCn1c(N)c(N(CCOC)C(=O)c2ccc(S(=O)(=O)N3CCCCCC3)cc2)c(=O)[nH]c1=O,-1%,-4%,-4%,.,-5%,4%
Cc1ccc2nc(-c3ccc(NC(=O)CSc4nccc(=O)[nH]4)cc3)sc2c1,?,1.4µM*,?,8.9µM*,0.4µM*,2.7µM*
Cc1ccc(C(=O)O/N=C(\N)c2cccc([N+](=O)[O-])c2)cc1,?,3.5µM*,?,20%,3.5µM*,0.19µM*
COc1cc2c(cc1OC)/C(=C/c1ccc(Cl)cc1)C(=O)OC2,3%,-5%,-1%,-17%,-5%,4%
CN(c1ccccc1)S(=O)(=O)c1cccc(NC(=O)c2cc3ccccc3oc2=O)c1,?,?,15%,.,29%,?
COc1ccc(-c2nnn(CC(=O)N(Cc3cccs3)C(C)C(=O)NCCC(C)C)n2)cc1OC (configuration not stated),-14%,-2%,-3%,?,4%,-1%
O=C(CNC(=O)c1ccc(Cl)cc1Cl)OCC(=O)c1ccc2c(c1)OCCO2,-2%,2%,9%,-12%,10%,17µM*
CC1CCCC(CC(=O)O)(CC(=O)O)C1 (configuration not stated),-3%,-9%,10%,.,-1%,-2%
Nc1ccc2c(c1)COC2=O,11%,10%,16%,18%,21%,17µM*
Cc1cc(O)cc2c(=O)c3ccccc3sc12,-3%,0%,2%,5%,-1%,?
O=C(Nc1ccc(C(F)(F)F)cc1)C1CCCN(c2cnccn2)C1 (configuration not stated),.,.,.,-20%,.,-2%
Cc1cc(C(=O)COc2cccnc2[N+](=O)[O-])c(C)n1-c1ccccc1,7%,3%,3%,-43%,-3%,2.7µM*
O=C(COc1ccc2ccccc2c1Br)Nc1ccncc1,8%,-14%,-3%,.,-11%,12µM*
SMILES,ELG1 genotoxic,NPC1 promoter act,p53 reactivator,SMN2 splice up,Rab9 prom act,FLuc counter
O=C(CSc1ccc2c(c1)OCCO2)Nc1ccc(Br)cn1,12%,-6%,-2%,.,1%,-13%
CCOC(=O)c1c(C)[nH]c(N=Nc2ccc(OC)cc2)c1C,?,3.5µM*,24%,.,?,7.6µM*
CCC(=O)Nc1ccc2c(c1)ncn2-c1ccccc1OC,2%,2%,1%,4%,-2%,-13%
CC(=O)Nc1nc2cc(C(N)=O)ccc2s1,5%,1%,4%,.,0%,-28%
COc1ccc(C(=O)N/C(=C/c2cccs2)C(=O)NN)cc1OC,2%,-3%,-2%,.,-6%,-4%
Cc1cc(NC(=O)Nc2ccc3c(ccn3C)c2)sn1,.,7.3µM*,.,?,6.5µM*,.
CN1CCc2nc3sc(C(=O)Nc4ccccc4C(F)(F)F)c(N)c3cc2C1,.,.,.,-24%,.,-10%
O=C1OCCC1Sc1nnnn1-c1ccc(Cl)cc1 (configuration not stated),0%,-4%,-1%,.,-2%,11µM*
COc1ccccc1NC(=O)c1ccc2c(c1)CCN2S(C)(=O)=O,1%,1%,5%,.,3%,-2%
O=C(O)c1nn(CC(=O)N2CCCCCC2)c(=O)c2ccccc12,-1%,-3%,-2%,2%,5%,?
COC(=O)c1cc(NC(=O)c2nn(C)c3c2CSc2ccccc2-3)cc(C(=O)OC)c1,.,.,.,.,.,4%
N/C(=N\OC(=O)c1ccccc1[N+](=O)[O-])c1ccccn1,?,1.8µM*,?,-5%,1.6µM*,2.1µM*
CCOC(=O)c1sc2nc(C)cc(C)c2c1N,?,23%,-8%,?,25%,-51%
CCOC(=O)c1cc(C(=O)Nc2ccccc2F)nn1C,4.5µM*,2.2µM*,?,13µM*,2µM*,8.5µM*
CCOC(=O)COn1c(=O)c(-c2ccccc2)[n+]([O-])c2ccccc21,3%,2%,1%,.,1%,1%
CSc1nnc(C)c(=O)n1COC(=O)COc1ccc(Cl)cc1,10%,-12%,4%,4%,0%,5%
O=C(CSc1ccc(-c2ccccc2)nn1)N1CCOCC1,?,17%,20%,6.3µM*,18%,-17%
CCOc1ccc(C(=O)Nc2ccc3nc(SCC(=O)N4CCOCC4)sc3c2)cc1,.,.,.,.,.,-18%
Fc1ccc(CSc2ccc(-c3ccco3)nn2)cc1,?,3.2µM*,?,22µM*,3.2µM*,4.8µM*
COc1cccc(/C=N/n2c(-c3ccco3)nc3ccccc3c2=O)c1,2%,0.4µM*,?,0.79µM*,0.56µM*,13µM*
Cc1c(C(=O)NCc2ccc(Cl)cc2)oc2ccc3c(c12)C(=O)CC(C)(C)O3,.,.,.,26%,.,?
CCOc1ccc(S(=O)(=O)NCCC(=O)Nc2ccncc2)cc1,-4%,10%,-2%,.,4%,1%
O=C(COC(=O)COc1ccc2c(c1)CCC2)Nc1ccccc1C(F)(F)F,2%,.,0%,.,.,.
CC(=O)c1cccc(NC(=O)c2noc3c2CCc2ccccc2-3)c1,?,4µM*,6%,3.5µM*,2.5µM*,2.4µM*
Cc1cccc(C(=O)Oc2ccc(/C=N/NC(=O)c3ccc(O)cc3)cc2)c1,5%,-2%,15%,.,4%,?
